# About 410 targets per protein were measured; listed, in parts, are those with the strongest signals and a random draw of the rest.
# B1: Gz-CVNH (Gibberella zeae) (protein)
# chain: MGSSHHHHHHSSGLVPRGSHMGNFHESSNNIWLEDGHILHAECGNGEGDYVESTLDLDYYIGNDDGSFSWGGENFSGSASNITLDIEGDDNIPVLRAELNPMDGDPVEANVNLSERIGNDCGTLIFLA
# B2: CBM13 2a (Mycobacterium tuberculosum), P64849 (protein)
# chain: DGPVQLKSRLGDVCLDAPSGSWFSPLVINPCNGTDFQRWNLTDDRQVESVAFPGECVNIGNALWARLQPCVNWISQHWTVQPDGLVKSDLDACLTVLGGPDPGTWVSTRWCDPNAPDQQWDSVPLEHHHHHH
# Key:
# Test in all cases: glycan array binding signal (z-score within array); higher = stronger binding
# Conditions in all cases: glycan notation: IUPAC condensed, linker removed
# Fuc(a1-2)Gal(b1-4)GlcNAc = target: Fuc(a1-2)Gal(b1-4)GlcNAc
# Procedure, shortened: (§1)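 Columns mapping to the same glycan were averaged after glycan names were converted to IUPAC-condensed notation. The data come from 3228 arrays in the Consortium for Functional Glycomics database, limited to those with an available protein sequence. Binding is reported as a within-array Z-score averaged across arrays of one protein sequence and across linkers.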
# [1] = target: Fuc(a1-2)Gal(b1-4)GlcNAc(b1-2)[Fuc(a1-2)Gal(b1-4)GlcNAc(b1-4)]Man(a1-3)[Fuc(a1-2)Gal(b1-4)GlcNAc(b1-2)Man(a1-6)]Man(b1-4)GlcNAc(b1-4)GlcNAc
# Procedure, shortened: as §1
# [2] = target: Fuc(a1-2)[Gal(a1-3)]Gal(b1-4)[Fuc(a1-3)]Glc
# Procedure, shortened: as §1
# [3] = target: Fuc(a1-2)[GalNAc(a1-3)]Gal(b1-3)GlcNAc(b1-2)Man(a1-3)[Fuc(a1-2)[GalNAc(a1-3)]Gal(b1-3)GlcNAc(b1-2)Man(a1-6)]Man(b1-4)GlcNAc(b1-4)GlcNAc
# Procedure, shortened: as §1
# [4] = target: Fuc(a1-3)[Gal(b1-4)]GlcNAc
# Procedure, shortened: as §1
# [5] = target: Fuc(a1-3)[Gal(b1-4)]GlcNAc(b1-3)Gal(b1-3)[Fuc(a1-4)]GlcNAc
# Procedure, shortened: as §1
# [6] = target: Gal(a1-3)[Gal(a1-4)]Gal(b1-4)GlcNAc
# Procedure, shortened: as §1
# Gal(a1-6)Glc = target: Gal(a1-6)Glc
# Procedure, shortened: as §1
# [7] = target: Gal(b1-3)GlcNAc(b1-2)[Gal(b1-3)GlcNAc(b1-6)]Man(a1-6)[Gal(b1-3)GlcNAc(b1-2)Man(a1-3)]Man(b1-4)GlcNAc(b1-4)GlcNAc
# Procedure, shortened: as §1
# [8] = target: Gal(b1-4)GlcNAc(b1-2)[Gal(b1-4)GlcNAc(b1-6)]Man(a1-6)[Gal(b1-4)GlcNAc(b1-2)Man(a1-3)]Man(b1-4)GlcNAc(b1-4)GlcNAc
# Procedure, shortened: as §1
# [9] = target: Gal(b1-4)GlcNAc(b1-3)Gal(b1-4)Glc
# Procedure, shortened: as §1
# [10] = target: Gal(b1-4)GlcNAc(b1-3)Gal(b1-4)[Fuc(a1-3)]GlcNAc(b1-3)Gal(b1-4)[Fuc(a1-3)]GlcNAc
# Procedure, shortened: as §1
# Gal3S(b1-4)GlcNAc = target: Gal3S(b1-4)GlcNAc
# Procedure, shortened: as §1
# [11] = target: Gal3S(b1-4)[Fuc(a1-3)]Glc6S
# Procedure, shortened: as §1
# GalNAc(b1-3)Gal = target: GalNAc(b1-3)Gal
# Procedure, shortened: as §1
# [12] = target: GalNAc(b1-3)Gal(a1-4)Gal(b1-4)GlcNAc(b1-3)Gal(b1-4)Glc
# Procedure, shortened: as §1
# [13] = target: GlcNAc(a1-4)Gal(b1-4)GlcNAc(b1-3)Gal(b1-4)GlcNAc(b1-3)Gal(b1-4)GlcNAc
# Procedure, shortened: as §1
# [14] = target: GlcNAc(b1-2)Man(a1-3)[GlcNAc(b1-2)Man(a1-6)]Man(b1-4)GlcNAc(b1-4)GlcNAc
# Procedure, shortened: as §1
# [15] = target: GlcNAc(b1-2)[GlcNAc(b1-4)]Man(a1-3)[GlcNAc(b1-4)][GlcNAc(b1-2)[GlcNAc(b1-6)]Man(a1-6)]Man(b1-4)GlcNAc(b1-4)GlcNAc
# Procedure, shortened: as §1
# [16] = target: GlcNAc(b1-3)Gal(b1-4)GlcNAc(b1-3)Gal(b1-4)GlcNAc
# Procedure, shortened: as §1
# Kdn(a2-3)Gal(b1-3)GalNAc = target: Kdn(a2-3)Gal(b1-3)GalNAc
# Procedure, shortened: as §1
# Kdn(a2-3)Gal(b1-4)GlcNAc = target: Kdn(a2-3)Gal(b1-4)GlcNAc
# Procedure, shortened: as §1
# [17] = target: Man(a1-2)Man(a1-2)Man(a1-3)Man
# Procedure, shortened: as §1
# [18] = target: Man(a1-2)Man(a1-2)Man(a1-6)[Man(a1-3)]Man
# Procedure, shortened: as §1
# [19] = target: Man(a1-2)Man(a1-3)[Man(a1-2)Man(a1-6)]Man
# Procedure, shortened: as §1
# [20] = target: Man(a1-2)Man(a1-3)[Man(a1-2)Man(a1-6)]Man(a1-6)[Man(a1-2)Man(a1-2)Man(a1-3)]Man
# Procedure, shortened: as §1
# [21] = target: Man(a1-2)Man(a1-3)[Man(a1-2)Man(a1-6)]Man(a1-6)[Man(a1-2)Man(a1-2)Man(a1-3)]Man(b1-4)GlcNAc(b1-4)GlcNAc
# Procedure, shortened: as §1
# [22] = target: Man(a1-2)Man(a1-3)[Man(a1-6)]Man(a1-6)[Man(a1-2)Man(a1-3)]Man(b1-4)GlcNAc(b1-4)GlcNAc
# Procedure, shortened: as §1
# [23] = target: Man(a1-2)Man(a1-6)[Man(a1-3)]Man(a1-6)[Man(a1-2)Man(a1-2)Man(a1-3)]Man
# Procedure, shortened: as §1
# [24] = target: Man(a1-2)Man(a1-6)[Man(a1-3)]Man(a1-6)[Man(a1-2)Man(a1-2)Man(a1-3)]Man(b1-4)GlcNAc(b1-4)GlcNAc
# Procedure, shortened: as §1
# [25] = target: GlcNAc(b1-3)Gal(b1-4)GlcNAc(b1-3)Gal(b1-4)GlcNAc(b1-3)Gal(b1-4)GlcNAc(b1-3)Gal(b1-4)GlcNAc(b1-2)Man(a1-3)[GlcNAc(b1-3)Gal(b1-4)GlcNAc(b1-3)Gal(b1-4)GlcNAc(b1-3)Gal(b1-4)GlcNAc(b1-3)Gal(b1-4)GlcNAc(b1-2)Man(a1-6)]Man(b1-4)GlcNAc(b1-4)[Fuc(a1-6)]GlcNAc
# Procedure, shortened: as §1
# [26] = target: GlcNAc(b1-4)Gal(b1-4)GlcNAc
# Procedure, shortened: as §1
# [27] = target: GlcNAc(b1-4)GlcNAc(b1-4)GlcNAc(b1-4)GlcNAc(b1-4)GlcNAc
# Procedure, shortened: as §1
# [28] = target: GlcNAc6S(b1-3)Gal(b1-4)GlcNAc
# Procedure, shortened: as §1
# [29] = target: Man(a1-3)[Man(a1-6)]Man(a1-6)[Man(a1-2)Man(a1-3)]Man(b1-4)GlcNAc(b1-4)GlcNAc
# Procedure, shortened: as §1
# [30] = target: Neu5Ac(a2-3)Gal(b1-3)GalNAc6S
# Procedure, shortened: as §1
# [31] = target: Neu5Ac(a2-3)Gal(b1-3)GlcNAc(b1-2)Man(a1-3)[GlcNAc(b1-4)][Neu5Ac(a2-3)Gal(b1-3)GlcNAc(b1-2)Man(a1-6)]Man(b1-4)GlcNAc(b1-4)GlcNAc
# Procedure, shortened: as §1
# [32] = target: Neu5Ac(a2-3)Gal(b1-3)[Neu5Ac(a2-6)]GlcNAc(b1-3)[Fuc(a1-3)[Gal(b1-4)]GlcNAc(b1-6)]Gal(b1-4)Glc
# Procedure, shortened: as §1
# [33] = target: Neu5Ac(a2-3)Gal(b1-4)GlcNAc(b1-2)[Neu5Ac(a2-3)Gal(b1-4)GlcNAc(b1-2)]Man(a1-6)[Neu5Ac(a2-3)Gal(b1-4)GlcNAc(b1-2)Man(a1-3)][GlcNAc(b1-4)]Man(b1-4)GlcNAc(b1-4)GlcNAc
# Procedure, shortened: as §1
# [34] = target: Neu5Ac(a2-3)Gal(b1-4)GlcNAc(b1-2)[Neu5Ac(a2-3)Gal(b1-4)GlcNAc(b1-6)]Man(a1-6)[Neu5Ac(a2-3)Gal(b1-4)GlcNAc(b1-2)Man(a1-3)]Man(b1-4)GlcNAc(b1-4)GlcNAc
# Procedure, shortened: as §1
# [35] = target: Neu5Ac(a2-3)Gal(b1-4)GlcNAc(b1-3)Gal(b1-4)GlcNAc
# Procedure, shortened: as §1
# [36] = target: Neu5Ac(a2-3)Gal(b1-4)GlcNAc(b1-3)Gal(b1-4)GlcNAc(b1-2)Man(a1-3)[Neu5Ac(a2-3)Gal(b1-4)GlcNAc(b1-3)Gal(b1-4)GlcNAc(b1-2)Man(a1-6)]Man(b1-4)GlcNAc(b1-4)GlcNAc
# Procedure, shortened: as §1
# [37] = target: Neu5Ac(a2-3)Gal(b1-4)GlcNAc(b1-3)Gal(b1-4)GlcNAc(b1-3)Gal(b1-4)GlcNAc(b1-2)Man(a1-3)[Neu5Ac(a2-3)Gal(b1-4)GlcNAc(b1-3)Gal(b1-4)GlcNAc(b1-3)Gal(b1-4)GlcNAc(b1-2)Man(a1-6)]GalNAc
# Procedure, shortened: as §1
# [38] = target: Neu5Ac(a2-3)Gal6S(b1-4)[Fuc(a1-3)]GlcNAc
# Procedure, shortened: as §1
# [39] = target: Neu5Ac(a2-3)[GalNAc(b1-4)]Gal(b1-4)GlcNAc(b1-3)GalNAc
# Procedure, shortened: as §1
# [40] = target: Neu5Ac(a2-6)Gal(b1-4)GlcNAc(b1-2)Man(a1-3)Man(b1-4)GlcNAc(b1-4)GlcNAc
# Procedure, shortened: as §1
# [41] = target: Neu5Ac(a2-6)Gal(b1-4)GlcNAc(b1-3)Gal(b1-4)GlcNAc(b1-3)Gal(b1-4)GlcNAc(b1-2)Man(a1-3)[Neu5Ac(a2-6)Gal(b1-4)GlcNAc(b1-3)Gal(b1-4)GlcNAc(b1-3)Gal(b1-4)GlcNAc(b1-2)Man(a1-6)]GalNAc
# Procedure, shortened: as §1
# [42] = target: Neu5Ac(a2-6)Gal(b1-4)GlcNAc(b1-3)Gal(b1-4)GlcNAc(b1-3)[Neu5Ac(a2-6)Gal(b1-4)GlcNAc(b1-3)Gal(b1-4)GlcNAc(b1-6)]GalNAc
# Procedure, shortened: as §1
# [43] = target: Neu5Ac(a2-8)Neu5Ac(a2-3)Gal(b1-4)Glc
# Procedure, shortened: as §1
binder,measurement,setting,value
B1,glycan array binding signal (z-score),Fuc(a1-2)Gal(b1-4)GlcNAc,-0.133
same,glycan array binding signal (z-score),[1],-0.106
same,glycan array binding signal (z-score),[2],-0.109
same,glycan array binding signal (z-score),[3],-0.121
same,glycan array binding signal (z-score),[4],-0.14
same,glycan array binding signal (z-score),[5],-0.114
same,glycan array binding signal (z-score),[6],-0.135
same,glycan array binding signal (z-score),Gal(a1-6)Glc,-0.128
same,glycan array binding signal (z-score),[7],-0.096
same,glycan array binding signal (z-score),[8],-0.094
same,glycan array binding signal (z-score),[9],-0.114
same,glycan array binding signal (z-score),[10],-0.14
same,glycan array binding signal (z-score),Gal3S(b1-4)GlcNAc,-0.166
same,glycan array binding signal (z-score),[11],0.005
same,glycan array binding signal (z-score),GalNAc(b1-3)Gal,-0.146
same,glycan array binding signal (z-score),[12],-0.132
same,glycan array binding signal (z-score),[13],-0.131
same,glycan array binding signal (z-score),[14],-0.129
same,glycan array binding signal (z-score),[15],-0.112
same,glycan array binding signal (z-score),[16],-0.14
same,glycan array binding signal (z-score),Kdn(a2-3)Gal(b1-3)GalNAc,-0.14
same,glycan array binding signal (z-score),Kdn(a2-3)Gal(b1-4)GlcNAc,-0.117
same,glycan array binding signal (z-score),[17],3.53
same,glycan array binding signal (z-score),[18],7.75
same,glycan array binding signal (z-score),[19],1.63
same,glycan array binding signal (z-score),[20],12.7
same,glycan array binding signal (z-score),[21],2.82
same,glycan array binding signal (z-score),[22],5.4
same,glycan array binding signal (z-score),[23],9.9
same,glycan array binding signal (z-score),[24],8.33
B2,glycan array binding signal (z-score),[25],-0.169
same,glycan array binding signal (z-score),[26],-0.553
same,glycan array binding signal (z-score),[27],-0.213
same,glycan array binding signal (z-score),[28],-0.288
same,glycan array binding signal (z-score),[20],-0.338
same,glycan array binding signal (z-score),[29],6.51
same,glycan array binding signal (z-score),[30],-0.262
same,glycan array binding signal (z-score),[31],-0.103
same,glycan array binding signal (z-score),[32],-0.258
same,glycan array binding signal (z-score),[33],-0.048
same,glycan array binding signal (z-score),[34],-0.017
same,glycan array binding signal (z-score),[35],-0.249
same,glycan array binding signal (z-score),[36],7.02
same,glycan array binding signal (z-score),[37],9.05
same,glycan array binding signal (z-score),[38],-0.271
same,glycan array binding signal (z-score),[39],4.49
same,glycan array binding signal (z-score),[40],-0.031
same,glycan array binding signal (z-score),[41],4.67
same,glycan array binding signal (z-score),[42],8.64
same,glycan array binding signal (z-score),[43],-0.117
